Screens as filed in PubChem.
Shown are actives, neighbours in structure and some others; about 28% of the full set was active somewhere.
CYP2C19 act = activators of human cytochrome P450 2C19; P33261; recombinant CYP2C19, luciferin-H EGE luminescence; hits give high values; 0 = fully inhibited enzyme, 1 = untreated enzyme; activation factor at 5 µM; 96,000 tested, under 10 active;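 active = activation factor of at least 2 at 5 µM in the primary screen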;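 note: 0 = wells with 2.5 mM tranylcypromine and 1 = vehicle-only wells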
CYP2C9 inh = inhibitors of human CYP2C9 | CYP2C9 Supersomes, luciferin-H conversion, luminescence | 20% of 96,000 active | AID 777 | inhibition, % at 5 µM | P11712;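 active = blocking of liver enzyme CYP2C9 beyond about 50% at 5 µM, limit read from the data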
CYP2C9 act = CYP2C9 (human) activation. P11712. recombinant CYP2C9, luciferin-H conversion, luminescence; hits give high values; factor 1 = untreated enzyme, 0 = blocked. activation factor at 5 µM. 1.4% of 96,000 active. AID 1024;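 active = activation factor of 2 or more for CYP2C9 at a 5 µM dose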;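 note: 0 = sulfaphenazole-blocked wells and 1 = vehicle-only wells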
Pyk2 oligo antag = Pyk2 (human) oligomerization antagonism; Q14289; Q293 cells, Pyk2 FERM NanoBiT luminescence; hits give low values; z-score (the deposit names both 25 µM and 10 µM); 0.83% of 99,000 active;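 active = Z-score of -3 or lower, scaled per plate to the spread of control and sample wells; inactive = z-score above -3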;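 note: negative z-score means lost luminescence so less FERM oligomerization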
Target sequence (Q14289 whole entry, looked up): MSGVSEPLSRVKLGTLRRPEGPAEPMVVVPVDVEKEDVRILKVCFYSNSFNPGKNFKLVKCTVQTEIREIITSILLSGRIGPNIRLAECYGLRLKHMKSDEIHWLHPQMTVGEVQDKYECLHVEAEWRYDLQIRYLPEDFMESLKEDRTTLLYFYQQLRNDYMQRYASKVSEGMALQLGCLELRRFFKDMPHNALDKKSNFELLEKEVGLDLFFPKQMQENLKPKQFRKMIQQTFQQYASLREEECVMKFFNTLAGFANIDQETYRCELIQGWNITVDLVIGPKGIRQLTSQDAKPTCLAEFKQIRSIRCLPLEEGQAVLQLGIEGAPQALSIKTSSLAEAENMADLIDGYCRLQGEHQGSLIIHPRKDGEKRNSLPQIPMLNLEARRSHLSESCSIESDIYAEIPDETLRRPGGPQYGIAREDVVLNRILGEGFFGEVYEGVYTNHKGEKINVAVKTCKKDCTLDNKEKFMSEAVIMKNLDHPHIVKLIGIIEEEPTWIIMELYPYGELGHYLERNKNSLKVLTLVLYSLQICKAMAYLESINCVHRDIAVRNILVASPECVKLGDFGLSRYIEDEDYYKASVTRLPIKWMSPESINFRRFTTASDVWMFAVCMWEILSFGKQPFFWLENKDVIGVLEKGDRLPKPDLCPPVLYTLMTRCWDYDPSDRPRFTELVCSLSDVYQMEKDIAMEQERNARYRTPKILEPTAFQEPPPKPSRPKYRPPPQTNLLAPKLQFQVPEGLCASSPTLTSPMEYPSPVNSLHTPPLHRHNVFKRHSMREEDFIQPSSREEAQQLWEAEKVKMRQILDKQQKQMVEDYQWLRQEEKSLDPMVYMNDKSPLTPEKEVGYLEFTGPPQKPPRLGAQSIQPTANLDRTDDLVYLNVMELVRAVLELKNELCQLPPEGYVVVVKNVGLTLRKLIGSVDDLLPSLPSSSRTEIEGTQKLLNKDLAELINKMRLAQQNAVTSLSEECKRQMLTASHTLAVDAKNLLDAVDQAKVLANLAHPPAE
CYP2C19 inhib = human CYP2C19 inhibition; CYP2C19 Supersomes, luciferin-H EGE luminescence, 30 min; inhibition, % at 5 µM; 21% of 96,000 active; AID 778;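 active = CYP2C19 inhibition above a set limit at 5 µM in the primary screen, cut at about 50% in these data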;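 note: plate controls were negative control wells for no effect and 2.5 mM tranylcypromine positive control for full effect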
Active calls of the source: *; nt = not tested or not shown.

SMILES	CYP2C19 act	CYP2C9 inh	CYP2C9 act	Pyk2 oligo antag	CYP2C19 inhib
CCC(=O)N1CCc2cc(S(=O)(=O)NCCC(=O)N3CCN(c4ccccn4)CC3)ccc21	1.1	7.6	0.9	0.45	-14.7
O=C(COc1ccccc1F)Nc1ccc(S(=O)(=O)NCc2ccco2)cc1	0.8	53.1*	0.5	1.41	17.2
COc1ccc(-c2cc(C(F)(F)F)nc(SCC(=O)Nc3cc(C)on3)n2)cc1	1.1	-10.2	1.1	0.92	-5.7
CC1(C)NC(=O)N(CC(O)CN2CCCC2)C1=O (stereo not drawn)	1.1	-10.1	1.1	0	-6.3
Cc1nc2cc(Cl)ccc2n1-c1ccccc1	0.2	15.9	0.8	-0.75	80.1*
O=C(CCCn1c(=S)[nH]c2cc3c(cc2c1=O)OCO3)N1CCN(c2ccccc2)CC1	0.8	79.7*	0.2	-0.98	21.0
FCCCOc1ccc(-c2nccc(-c3ccc(F)cc3)n2)cc1	0.5	80.9*	0.2	0.51	53.5*
Cc1ccc(N(CC(=O)N2CCN(C3CCCCC3)CC2)S(=O)(=O)c2cccnc2)cc1	0.7	73.6*	0.3	-0.21	30.7
CCN(C(=O)Cc1cccs1)c1nnc(-c2cccnc2)s1	0.5	50.2*	0.5	-0.13	47.8
Cc1ccc(C)c(/C(O)=C2\C(=O)C(=O)N(CCCn3ccnc3)C2c2ccncc2)c1 (stereo not drawn)	0.8	53.1*	0.5	0.81	22.4
O=C(Nc1ccccc1Sc1ccccc1)C1CCCO1 (stereo not drawn)	0.3	24.9	0.8	-0.36	68.8*
Cc1cc(=O)oc2cc(OCC3CC(c4ccc(Cl)cc4)=NO3)ccc12 (stereo not drawn)	0.5	43.1	0.6	0.06	51.2*
Cc1ccc(C(=O)Cn2c(C(=O)/C=C/c3ccccc3)nc3ccccc32)cc1	1	-11.2	1.1	-1.29	4.4
CCOc1ccc(OCC)c(NC(=O)C2CCCN(S(=O)(=O)c3cnc[nH]3)C2)c1 (stereo not drawn)	0.6	79.2*	0.2	nt	44.1
COc1ccc(-c2nnc(-c3cc4ccccc4oc3=O)o2)cc1	nt	nt	nt	-0.32	nt
O=C(CCCOc1ccccc1)N1CCCCC1	0.4	2.9	1	0.66	56.3*
N#CCCN1CCN(C(CNS(=O)(=O)c2ccc(Cl)cc2)c2ccccc2)CC1 (stereo not drawn)	0.1	12.3	0.9	1.07	89.6*
O=[N+]([O-])c1cccc(Cl)c1NCCNS(=O)(=O)c1ccccc1	0.4	-104.7	2*	-0.99	60.3*
CCOC(=O)C(=CNc1cc(C)nn1-c1ccc(C)cc1)C(=O)OCC	0.5	64.7*	0.4	-1.7	48.3
COC(=O)c1c(C(=O)OC)n(CCCN)c2ccc(C)cc12	0.7	5.9	0.9	0.32	25.4
COc1ccc(CCNC(=O)CN2CCC(C)CC2)cc1OC	0.6	3.5	1	0.32	36.6
Cc1cc(C(=O)N2CCC(C(F)(F)F)n3nccc32)on1 (stereo not drawn)	1	-12.8	1.1	1.02	-0.3
CCCCOn1c(C)c(C(=O)OCC)c2c3nonc3ccc21	nt	nt	nt	-0.5	nt
CC(=O)N1C(=O)C2(C(C#N)=C(N)Oc3n[nH]c(-c4ccccn4)c32)c2ccccc21 (stereo not drawn)	0.9	10.6	0.9	-2.79	10.0
COc1cc(S(=O)(=O)N(Cc2cccs2)CC2CCCO2)ccc1-n1cnnn1 (stereo not drawn)	0.5	31.3	0.7	-0.55	47.4
SMILES	CYP2C19 act	CYP2C9 inh	CYP2C9 act	Pyk2 oligo antag	CYP2C19 inhib
COc1cc(C(c2nnnn2C(C)(C)C)N2CCN(c3nc4ccccc4s3)CC2)ccc1O (stereo not drawn)	0.4	97.0*	0	-0.92	60.6*
C=CCn1c(NC(=O)c2ccc(Br)o2)c(S(=O)(=O)c2ccccc2)c2nc3ccccc3nc21	0.9	53.0*	0.5	0.46	6.6
CCOC(=O)c1c(Nc2nc(C)c(C(=O)NC)s2)sc(C)c1C	0.6	64.8*	0.4	-0.09	39.7
CCCOc1ccc(CC(=O)NNC(=S)Nc2ccccc2)cc1Br	nt	nt	nt	-0.41	nt
COC(=O)c1ccccc1NC(=O)c1cnn2c(C(F)F)cc(C3CC3)nc12	1.1	14.0	0.9	-3.62*	-7.6
Cc1ccc(-n2ncc3c(=O)n(CC#N)cnc32)cc1C	0.8	18.4	0.8	-0.25	19.8
O=S(=O)(C(=CNc1ccccc1)S(=O)(=O)c1ccccc1)c1ccccc1	nt	nt	nt	-0.43	nt
COc1ccccc1CNC(=O)c1ccc(CS(=O)(=O)c2ccccc2OC)o1	0.8	52.2*	0.5	2.12	22.4
CCNC(=O)NC(=O)CSc1nc2ccccc2n1CC(C)C	0.7	8.0	0.9	1.33	28.4
COc1ccc(C)cc1NC(=O)CN1CCN(C/C=C/c2ccccc2)CC1	0.1	66.6*	0.3	1.35	87.5*
O=S(=O)(c1ccc(F)c(Cl)c1)N1CCCC1	0.5	-4.6	1	0	54.5*
Cc1ccccc1N1CCN(c2ncnc3scc(-c4cccs4)c23)CC1	0.7	48.4	0.5	-2.38	27.9
C=CCNC(=O)CN(c1ccc(F)c(Cl)c1)S(C)(=O)=O	0.4	7.4	0.9	0	56.8*
Cc1ccccc1Sc1c(C#N)c(-c2ccccc2)nn1C	0.8	26.7	0.7	-2.16	17.7
O=C(Nc1ccccc1N1CCOCC1)c1ccccc1[N+](=O)[O-]	0.9	6.0	0.9	1.69	6.4
COc1ccc(S(=O)(=O)Nc2cccc(C)n2)c2ccccc12	0.3	-61.2	1.6	0.14	67.0*
CC1CCCCN1C(=O)CSc1nnc(CSc2ncccn2)n1C (stereo not drawn)	1.1	-8.6	1.1	0.11	-14.7
COc1ccc(OCCN(C)Cc2ccccc2)cc1	0.3	-19.1	1.2	1.77	68.4*
O=C1c2ccccc2C(Nc2ccc(Cl)cn2)N1Cc1ccccc1 (stereo not drawn)	0.2	70.3*	0.3	nt	81.3*
Cc1nn(Cc2ccccc2)c(N)c1C#N	0.9	1.4	1	0.62	14.6
COc1ccc2c(c1)-c1c(sn(-c3ccc(OC)c(OC)c3)c1=S)C(C)(C)N2	0.7	59.4*	0.4	-1.42	25.1
Cc1cc(C)n(-c2ccc(C(=O)OCC(=O)Nc3ccc(Cl)c(S(=O)(=O)N(C)C)c3)cc2)n1	0.2	-68.8	1.7	0.43	83.3*
CCN(c1ccc(C)c(C)c1)S(=O)(=O)c1c(C)[nH]c(=O)[nH]c1=O	0.9	-25.3	1.3	-0.62	5.8
C=CCn1c(SCC#N)nc2c(c1=O)C(C)(C)Cc1ccccc1-2	0.7	40.8	0.6	-3	27.8
Cc1cc([N+](=O)[O-])ccc1NCc1ccc2ccccc2c1	0.6	77.3*	0.2	-1.09	35.9
SMILES	CYP2C19 act	CYP2C9 inh	CYP2C9 act	Pyk2 oligo antag	CYP2C19 inhib
CN1CCN(S(=O)(=O)c2ccc(NC(=O)c3csc4ccccc34)cc2)CC1	0.7	36.1	0.6	-0.39	29.0
CC1CCN(S(=O)(=O)c2ccc3c(c2)CCN3C(=O)CCC(=O)O)CC1	0.9	-17.2	1.2	0.31	6.7
S=c1nc(C2CCCCC2)[nH][nH]1	1.1	2.8	1	1.49	-5.0
COc1ccc(CNC(=O)C2CCCN(S(=O)(=O)c3c(C)n[nH]c3C)C2)cc1 (stereo not drawn)	1.1	-11.0	1.1	-1	-6.5
COc1ccc(Br)cc1C(=O)Nc1cccc(C)c1	0.9	32.1	0.7	-0.41	9.9
CCCCCn1cnc2sc(-c3ccccc3)cc2c1=O	0.6	58.3*	0.4	0.68	44.3
CCOC(=O)N1CCN(C(=O)COc2ccc(S(=O)(=O)NCC(C)C)cc2C)CC1	0.8	61.5*	0.4	0.37	17.6
